{"source": "PubChem BioAssay AID687030", "about": "(Broad Institute, 2013)", "note": "In all, about 1,400 compounds went through this assay and about 10 (0.7%) were called active. Only a sample is shown. Entries with a potency or affinity are not part of this list. A number with no mark means an inactive call. The rule behind the calls is not given here.", "data": [{"experiment": "BHK-21 cell toxicity, dose response, cytotoxicity control, plate reader, cherry-pick samples (AID 687030);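 note: cells were exposed to compound for three days before reading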", "conditions": "BHK-21 cells; series mostly up to 19.5 µM; activity change, negative = toxicity: at the top concentration", "values": [{"smiles": "Cc1ccc(N(C)C(=O)N2CCN(S(=O)(=O)c3ccc(C)cc3)CC2)cc1", "activity change, negative = toxicity": "1.54%"}, {"smiles": "CCOC(=O)c1[nH]c2ccccc2c1NC(=O)c1ccc2c(c1)OCO2", "activity change, negative = toxicity": "-0.148%"}, {"smiles": "Cc1cccc(N(C(=O)Cn2nnc3ccccc32)C(C(=O)NC(C)(C)C)c2ccsc2)c1", "note": "(stereo not drawn)", "activity change, negative = toxicity": "-2.95%"}, {"smiles": "O=C(CNC(=O)N1CC(=O)Nc2ccccc21)NCc1ccc(F)cc1", "activity change, negative = toxicity": "0.609%"}, {"smiles": "Cc1noc(C)c1S(=O)(=O)N(C)C[C@H]1OCCCC[C@@H](C)Oc2ccc(NC(=O)Nc3ccc4c(c3)OCO4)cc2C(=O)N([C@@H](C)CO)C[C@H]1C", "activity change, negative = toxicity": "-2.3%"}, {"smiles": "CCOC(=O)c1[nH]c(C)c(C(=O)OCC(=O)N2CC(=O)Nc3ccccc32)c1C", "activity change, negative = toxicity": "-1.55%"}, {"smiles": "CC1CCCCN1CCCNC(=O)c1ccc2nc(N3CCCCC3)sc2c1", "note": "(stereo not drawn)", "activity change, negative = toxicity": "-1.24%"}, {"smiles": "CCOC(=O)c1sc(NC(=O)c2ccncc2)c(C#N)c1C", "activity change, negative = toxicity": "2.78%"}, {"smiles": "CC(C)C(=O)Nc1nnc(S(=O)(=O)N2CCc3ccccc32)s1", "activity change, negative = toxicity": "-1.38%"}, {"smiles": "Fc1ccc(CCN2CCN=C2Nc2ccccc2)cc1", "activity change, negative = toxicity": "-3.21%"}, {"smiles": "CCC(C)[C@H]1COCCS(=O)(=O)N1Cc1ccc(Br)cc1", "note": "(stereo partly drawn)", "activity change, negative = toxicity": "-1.52%"}, {"smiles": "O=C(N[C@@H]1C=C[C@H](CC(=O)N2CCc3ccccc3C2)O[C@@H]1CO)C1CCC1", "activity change, negative = toxicity": "3.49%"}, {"smiles": "COc1cc2cc(CCCOC(=O)CCC(=O)O)oc(=O)c2cc1OC", "activity change, negative = toxicity": "-0.198%"}, {"smiles": "CC1Cc2ccccc2N1S(=O)(=O)c1cnc(Cl)c(Br)c1", "note": "(stereo not drawn)", "activity change, negative = toxicity": "-8.32%"}, {"smiles": "O=C(O)c1cccc(-c2csc(C(O)c3ccc(F)c(F)c3)n2)c1", "note": "(stereo not drawn)", "activity change, negative = toxicity": "-1.2%"}, {"smiles": "O=C(O)c1ccccc1C(=O)NCc1c(Cl)cccc1Sc1ccc(Cl)cc1", "activity change, negative = toxicity": "2.35%"}, {"smiles": "COc1ccc(CCN2CC(C(=O)NCCc3cn[nH]c3)CCC2=O)cc1", "note": "(stereo not drawn)", "activity change, negative = toxicity": "-3.58%"}, {"smiles": "CNC(=O)C[C@H]1CC[C@@H]2[C@H](COc3ccc(NC(=O)c4ccc(F)c(F)c4)cc3C(=O)N2C)O1", "activity change, negative = toxicity": "2.5% [at 21 µM]"}, {"smiles": "COc1cc2c(cc1OC)CN(C(=O)CCOc1ccccc1C)CC2", "activity change, negative = toxicity": "1.41%"}, {"smiles": "N#Cc1cccnc1N1CCN(C(=O)c2ccccc2)CC1", "activity change, negative = toxicity": "-6.78%"}, {"smiles": "O=C(NCC[C@H]1CC[C@H](NS(=O)(=O)c2ccc(Oc3ccccc3)cc2)[C@@H](CO)O1)C1CC1", "activity change, negative = toxicity": "-1.83%"}, {"smiles": "CCCCCc1c(-c2ccccc2OC)ncn1CCc1ccccc1OC", "activity change, negative = toxicity": "-3.51%"}, {"smiles": "O=C(Nc1cccc(S(=O)(=O)N2CCCCCC2)c1)c1ccc2ccccc2n1", "activity change, negative = toxicity": "1.68%"}, {"smiles": "Cc1ccc(C(=O)O/N=C(\\N)c2ccccn2)cc1", "activity change, negative = toxicity": "-4.24%"}, {"smiles": "CCc1nc2ccc(C(=O)N(CC)CCN(C)C)cn2c1N(C)C(=O)c1cccc(OC)c1", "activity change, negative = toxicity": "11%"}, {"smiles": "C[C@@H]1CN([C@@H](C)CO)C(=O)c2cc(NS(=O)(=O)c3ccc(Cl)cc3)ccc2O[C@@H](C)CCCCO[C@H]1CN(C)CC1CC1", "activity change, negative = toxicity": "-1.91%"}, {"smiles": "O=C(c1cc(C2CC2)on1)N1CCCC(N2CCN(c3cccc(C(F)(F)F)c3)CC2)C1", "note": "(stereo not drawn)", "activity change, negative = toxicity": "1.75%"}, {"smiles": "O=C(c1ccncc1)N1CCCC(N2CCN(c3cccc(C(F)(F)F)c3)CC2)C1", "note": "(stereo not drawn)", "activity change, negative = toxicity": "1.83%"}, {"smiles": "O=S(=O)(NCc1c(Cl)cccc1Oc1ccccc1)c1ccccc1", "activity change, negative = toxicity": "-4.45%"}, {"smiles": "CCOc1ccc(C(=O)NCC(=O)N2CCCCCCC2)cc1", "activity change, negative = toxicity": "-5.62%"}, {"smiles": "O=C(O)C[C@H]1C=C[C@@H](NC(=O)CCN2CCCCC2)[C@@H](CO)O1", "activity change, negative = toxicity": "6.26%"}, {"smiles": "CC1CCOC(c2coc3ccccc3c2=O)O1", "note": "(stereo not drawn)", "activity change, negative = toxicity": "-2.55%"}, {"smiles": "COc1ccc(Br)cc1[C@H]1[C@H]2C=CC[C@@H](C)[C@@H]2C(=O)N1Cc1ccccc1", "activity change, negative = toxicity": "4.79%"}, {"smiles": "O=C(Nc1cccc(-n2cnnn2)c1)C1CCCN(C(=O)Cc2cccc(Cl)c2)C1", "note": "(stereo not drawn)", "activity change, negative = toxicity": "1.47%"}, {"smiles": "CC(C)CN(C(=O)c1cc(Cl)nc2ccccc12)c1c(N)n(Cc2ccccc2)c(=O)[nH]c1=O", "activity change, negative = toxicity": "4.68%"}, {"smiles": "O=C(O)[C@H]1[C@H](CO)[C@H]2Cn3c(ccc(/C=C/c4ccccc4)c3=O)[C@H]2N1C(=O)c1cnccn1", "activity change, negative = toxicity": "-3.31%"}, {"smiles": "CN(CC(=O)Nc1ccc(F)cc1)C(=O)COC(=O)c1nc(Cl)ccc1Cl", "activity change, negative = toxicity": "3.06%"}, {"smiles": "CC(C)(C)OC(=O)CNC(=O)c1[nH]cnc1C(=O)N[C@@H](Cc1ccccc1)C(=O)OC(C)(C)C", "activity change, negative = toxicity": "7.08%"}, {"smiles": "CCOc1ncccc1C(=O)NNC(=O)c1cccc(S(=O)(=O)Nc2ccccc2OC)c1", "activity change, negative = toxicity": "2.97%"}, {"smiles": "COc1cccc(N2CCN(C(=O)c3cccc(NC4=NC5CS(=O)(=O)CC5S4)c3)CC2)c1", "note": "(stereo not drawn)", "activity change, negative = toxicity": "-7.17%"}, {"smiles": "CC(=O)Nc1cccc2ncccc12", "activity change, negative = toxicity": "-1.27%"}, {"smiles": "COc1cc(NC(C)=O)c2ncccc2c1Br", "activity change, negative = toxicity": "7.72%"}, {"smiles": "OC(COC(c1ccc(F)cc1)c1ccc(F)cc1)CN1CCCC1", "note": "(stereo not drawn)", "activity change, negative = toxicity": "3.3%"}, {"smiles": "Cc1ccc(C(=O)Nc2ccc(CN3CCCCC3)cc2)c(C)c1", "activity change, negative = toxicity": "4.85%"}, {"smiles": "CN1CCC2CC1c1cc(-c3ccc(C(F)(F)F)cc3)ccc12", "note": "(stereo not drawn)", "activity change, negative = toxicity": "6.96%"}, {"smiles": "O=C(C[C@@H]1CC[C@H]2[C@@H](COC[C@@H](O)CN2Cc2cccc(Cl)c2)O1)N1CCOCC1", "activity change, negative = toxicity": "-4.37%"}, {"smiles": "O=C(C[C@H]1CC[C@H]2[C@@H](COC[C@@H](O)CN2Cc2cccc(C(F)(F)F)c2)O1)NCc1ccc(F)cc1", "activity change, negative = toxicity": "3.27%"}, {"smiles": "C[C@@H]1CCCCO[C@H](CN(C)S(=O)(=O)c2ccccc2)[C@@H](C)CN([C@@H](C)CO)C(=O)c2cc(NC(=O)CCCN(C)C)ccc2O1", "activity change, negative = toxicity": "1.9%"}, {"smiles": "COc1ccc(S(=O)(=O)N(C)C[C@@H]2Oc3ccc(NS(=O)(=O)c4ccccc4)cc3C(=O)N([C@H](C)CO)C[C@H]2C)cc1", "activity change, negative = toxicity": "3.26%"}, {"smiles": "CCNC(=O)C[C@H]1CC[C@H]2[C@@H](COC[C@H](O)CN2Cc2ccc(Cl)c(Cl)c2)O1", "activity change, negative = toxicity": "0.129%"}, {"smiles": "CCNC(=O)C[C@H]1CC[C@H]2[C@@H](COC[C@@H](O)CN2Cc2ccc(Cl)c(Cl)c2)O1", "activity change, negative = toxicity": "-6.91%"}, {"smiles": "CCC1CN(S(=O)(=O)c2ccc3c(c2)NC(=O)CC(=O)N3)c2cc(Cl)ccc2O1", "note": "(stereo not drawn)", "activity change, negative = toxicity": "1.53%"}, {"smiles": "Cc1cc(OCC(=O)NC(Cc2c[nH]c3ccc(O)cc23)C(=O)O)c2c(C)c(C)c(=O)oc2c1", "note": "(stereo not drawn)", "activity change, negative = toxicity": "1.75%"}, {"smiles": "COc1cccc(CNC(=O)[C@@H]2CCCN2C(=O)[C@H]2CCCCN2C(=O)c2ccc(Cl)cc2)c1", "activity change, negative = toxicity": "-5.85%"}, {"smiles": "CCCCn1c(N)c(N(CC)C(=O)c2cc(C)cc(C)c2)c(=O)[nH]c1=O", "activity change, negative = toxicity": "-0.06%"}, {"smiles": "CC(C)CCC(O)(c1ccccc1)C(CN1CCOCC1)c1ccccc1", "note": "(stereo not drawn)", "activity change, negative = toxicity": "0.142%"}, {"smiles": "C[C@@H]1CCCCO[C@H](CN(C)S(=O)(=O)c2ccc(Cl)cc2)[C@H](C)CN([C@H](C)CO)C(=O)c2cc(N(C)C)ccc2O1", "activity change, negative = toxicity": "3.31%"}, {"smiles": "C=CCOc1ccccc1CN1CCC(Cc2ccccc2)CC1", "activity change, negative = toxicity": "-7.66%"}]}]}
